# Test results taken from PubChem BioAssay (NCI).
# This is part of a sample that, as a whole, favours compounds with a hit. Of some 79,000 tested, about 15% had one in any assay. Values without a mark were called inactive. The source made the active and inactive calls. Rule as the data show it: active = growth inhibition above about 70%; inactive = the rest.
# Assay: NCI Yeast Anticancer Drug Screen. Data for the mlh1 strain (AID 171);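 also: 0% = growth of vehicle-treated control cultures of the same strain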
# Settings: S. cerevisiae mlh1 strain growth inhibition; at 33.0 µM; hits give high values
# Outline: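 Measured: yeast growth. Reference: vehicle-treated controls. Organism: strain with a defined alteration affecting DNA damage repair or cell cycle control, treated with compound.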
row,SMILES,growth inhibition
1,CCOP(=O)(OCC)C(Cc1ccccc1)N=C(c1ccccc1)c1ccccc1 (stereo not drawn),90% (active)
2,CCc1ncnc2cc(OCC3CO3)c(OC)cc12 (stereo not drawn),14%
3,CCOC(=O)[C@H]1Nc2ccccc2C2c3ccccc3CC21 (stereo partly drawn),70% (active)
4,O=CNc1ccc2c(c1)C(=O)c1ccccc1-2,72% (active)
5,CCOc1ccc2c(c1)c(CC(=O)O)cn2C,42%
6,OC1CSCCCSCCSCCCSC1,16%
7,N#Cc1c(N)[nH]c2ccc(Sc3ccccc3)cc12,96% (active)
8,Cc1ccc(-c2ccc(Nc3c4ccccc4nc4ccccc34)cc2)cn1,88% (active)
9,c1ccc2c(c1)NC(NC1Nc3ccccc3N1)N2,10%
10,OC(COc1cccc2ccccc12)CN1CCOCC1 (stereo not drawn),18%
11,CCC/C(Cl)=N\OC(=O)Nc1ccc(Br)cc1,97% (active)
12,COc1ccc(/C=C2\SC(=S)N(/C=C/c3nc4ccccc4[nH]c3=O)C2=O)cc1OC,76% (active)
13,O=C(NNc1ccnc2cc(Cl)ccc12)/C(=C\c1ccccc1Cl)NC(=O)c1ccccc1,26%
14,CSC1=NNC(SC)=NN1,62%
15,Cc1c(C2=C(Br)C(=O)N(C)C2=O)c(=O)n(C)c(=O)n1C,48%
16,NCCNc1ccc(NCCN)c2c1C(=O)c1c(O)ccc(O)c1C2=O,86% (active)
17,Cn1c(=O)c(-c2ccccc2)c(N=[N+]=[N-])c2ccccc21,92% (active)
18,CCCCCCCCCCCCCCCCCCOCC(O)COP(=O)(O)OCC1OC(n2cc(F)c(=O)[nH]c2=O)CC1O (stereo not drawn),96% (active)
19,CCS(=O)(=O)c1ccc(/C=C/C=N/NC(=S)NCC(C)C)cc1,13%
20,CCC(=O)Oc1c(Cl)cc(Cl)c2ccccc12,10%

row,SMILES,growth inhibition
1,COc1cc2c3c(cccc3c1)C(=O)N(CCN(C)C)C2=O,-9%
2,CN(C)c1ccc(C(C#N)=C(C#N)C#N)cc1,-6%
3,O=C(CCCN1CCC2(CC1)CC(=O)N(N1CCCCCC1)C2=O)c1ccc(F)cc1,52%
4,O=C1C2C(C(=O)N1c1ccc(OCc3ccccc3)cc1)C1c3ccccc3C2C2CCCCN21 (stereo not drawn),28%
5,CCN(CC)CCC(=O)c1ccc(Oc2ccc(F)cc2)cc1,73% (active)
6,O=Nc1c(NO)ccc2nn(-c3ccccc3)nc12,98% (active)
7,CC(=O)SCCC[Si](C)(C)CCCSC(C)=O,21%
8,O=C(O)C1CCCCC1c1c2ccc(=O)c(O)c-2oc2c(O)c(O)ccc12 (stereo not drawn),38%
9,Cc1ccc(NN(NC(=O)OC(C)C)C(=O)OC(C)C)cc1,7%
10,O=C1c2ccccc2C(=O)c2cc(CBr)ccc21,40%
11,Cc1c(C(Cc2ccccc2N(C)C(=O)/C=C\C(=O)O)c2c[nH]c3ccccc23)c2ccccc2n1C (stereo not drawn),4%
12,CC(C)/C(Cl)=N\OC(=O)Nc1ccc(F)cc1,62%
13,O=C1OC(=O)C2CCCC3CCCC1C32 (stereo not drawn),96% (active)
14,CCOC(=O)C(NC(=O)c1ccccc1)(N1CCN(c2cc3c(cc2F)c(=O)c(C(=O)O)cn3C2CC2)CC1)C(F)(F)F (stereo not drawn),0%
15,COc1ccc(NC(=S)N/N=C(\c2ccccc2)c2ccccn2)cc1,60%
16,C=CCC1=C(C)C(OC(=O)/C=C/c2ccccc2)CC1=O (stereo not drawn),3%
17,NNc1c(F)c(F)cc(F)c1F,5%
18,COP(=O)(OC)/C(=C\C1=CN(C(c2ccccc2)(c2ccccc2)c2ccccc2)CN1)NC=O,71% (active)
19,COC(=O)c1cc(-c2ccc(C)cc2)[nH]c(=O)c1C#N,0%

# Same assay, conditions: S. cerevisiae mlh1 strain growth inhibition; at 100.0 µM; hits give high values
row,SMILES,growth inhibition
1,CCOP(=O)(OCC)C(Cc1ccccc1)N=C(c1ccccc1)c1ccccc1 (stereo not drawn),98% (active)
2,CCc1ncnc2cc(OCC3CO3)c(OC)cc12 (stereo not drawn),61%
3,CCOC(=O)[C@H]1Nc2ccccc2C2c3ccccc3CC21 (stereo partly drawn),60%
4,O=CNc1ccc2c(c1)C(=O)c1ccccc1-2,97% (active)
5,CCOc1ccc2c(c1)c(CC(=O)O)cn2C,75% (active)
6,OC1CSCCCSCCSCCCSC1,-17%
7,N#Cc1c(N)[nH]c2ccc(Sc3ccccc3)cc12,97% (active)
8,Cc1ccc(-c2ccc(Nc3c4ccccc4nc4ccccc34)cc2)cn1,72% (active)
9,c1ccc2c(c1)NC(NC1Nc3ccccc3N1)N2,14%
10,OC(COc1cccc2ccccc12)CN1CCOCC1 (stereo not drawn),37%
11,CCC/C(Cl)=N\OC(=O)Nc1ccc(Br)cc1,98% (active)
12,COc1ccc(/C=C2\SC(=S)N(/C=C/c3nc4ccccc4[nH]c3=O)C2=O)cc1OC,91% (active)
13,O=C(NNc1ccnc2cc(Cl)ccc12)/C(=C\c1ccccc1Cl)NC(=O)c1ccccc1,24%
14,CSC1=NNC(SC)=NN1,98% (active)
15,Cc1c(C2=C(Br)C(=O)N(C)C2=O)c(=O)n(C)c(=O)n1C,97% (active)
16,NCCNc1ccc(NCCN)c2c1C(=O)c1c(O)ccc(O)c1C2=O,66%
17,Cn1c(=O)c(-c2ccccc2)c(N=[N+]=[N-])c2ccccc21,88% (active)
18,CCCCCCCCCCCCCCCCCCOCC(O)COP(=O)(O)OCC1OC(n2cc(F)c(=O)[nH]c2=O)CC1O (stereo not drawn),97% (active)
19,CCS(=O)(=O)c1ccc(/C=C/C=N/NC(=S)NCC(C)C)cc1,41%
20,CCC(=O)Oc1c(Cl)cc(Cl)c2ccccc12,38%

row,SMILES,growth inhibition
1,COc1cc2c3c(cccc3c1)C(=O)N(CCN(C)C)C2=O,0%
2,CN(C)c1ccc(C(C#N)=C(C#N)C#N)cc1,17%
3,O=C(CCCN1CCC2(CC1)CC(=O)N(N1CCCCCC1)C2=O)c1ccc(F)cc1,63%
4,O=C1C2C(C(=O)N1c1ccc(OCc3ccccc3)cc1)C1c3ccccc3C2C2CCCCN21 (stereo not drawn),95% (active)
5,CCN(CC)CCC(=O)c1ccc(Oc2ccc(F)cc2)cc1,83% (active)
6,O=Nc1c(NO)ccc2nn(-c3ccccc3)nc12,98% (active)
7,CC(=O)SCCC[Si](C)(C)CCCSC(C)=O,51%
8,O=C(O)C1CCCCC1c1c2ccc(=O)c(O)c-2oc2c(O)c(O)ccc12 (stereo not drawn),74% (active)
9,Cc1ccc(NN(NC(=O)OC(C)C)C(=O)OC(C)C)cc1,8%
10,O=C1c2ccccc2C(=O)c2cc(CBr)ccc21,85% (active)
11,Cc1c(C(Cc2ccccc2N(C)C(=O)/C=C\C(=O)O)c2c[nH]c3ccccc23)c2ccccc2n1C (stereo not drawn),62%
12,CC(C)/C(Cl)=N\OC(=O)Nc1ccc(F)cc1,98% (active)
13,O=C1OC(=O)C2CCCC3CCCC1C32 (stereo not drawn),97% (active)
14,CCOC(=O)C(NC(=O)c1ccccc1)(N1CCN(c2cc3c(cc2F)c(=O)c(C(=O)O)cn3C2CC2)CC1)C(F)(F)F (stereo not drawn),1%
15,COc1ccc(NC(=S)N/N=C(\c2ccccc2)c2ccccn2)cc1,94% (active)
16,C=CCC1=C(C)C(OC(=O)/C=C/c2ccccc2)CC1=O (stereo not drawn),42%
17,NNc1c(F)c(F)cc(F)c1F,42%
18,COP(=O)(OC)/C(=C\C1=CN(C(c2ccccc2)(c2ccccc2)c2ccccc2)CN1)NC=O,96% (active)
19,COC(=O)c1cc(-c2ccc(C)cc2)[nH]c(=O)c1C#N,-21%
